Experimental data from PubChem BioAssay AID652257 (The Scripps Research Institute Molecular Screening Center, 2013).
The whole screen tested about 370,000 compounds, of which about 4,800 (1.3%) were called active. The full list was thinned out, with actives kept by preference. A number with no mark means an inactive call.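 Rule for the calls: active = inhibition above about 21% made by adding two undisclosed values (limit read from the data); inactive = the rest.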

These molecules were tested against Protein arginine N-methyltransferase 1 (Homo sapiens) (UniProt Q99873) (assay: PRMT1 methyltransferase inhibitors, primary screen, biochemical, fluorescence polarization (AID 652257)). Conditions: recombinant PRMT1, activity-based probe fluorescence polarization; at 2.79 µM; active compounds read high.
Protein arginine N-methyltransferase 1 (Homo sapiens), sequence (Q99873 whole entry, looked up): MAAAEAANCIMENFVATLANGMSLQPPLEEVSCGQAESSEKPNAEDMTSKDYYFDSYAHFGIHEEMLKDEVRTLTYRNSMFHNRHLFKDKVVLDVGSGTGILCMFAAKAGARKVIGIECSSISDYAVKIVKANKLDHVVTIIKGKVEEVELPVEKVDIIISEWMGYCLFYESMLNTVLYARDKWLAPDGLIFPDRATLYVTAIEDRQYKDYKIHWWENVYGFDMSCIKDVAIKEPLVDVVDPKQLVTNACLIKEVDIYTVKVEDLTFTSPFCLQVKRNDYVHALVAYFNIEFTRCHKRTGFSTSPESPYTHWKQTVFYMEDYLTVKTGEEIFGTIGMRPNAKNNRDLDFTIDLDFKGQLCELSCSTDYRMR
Molecule `COc1ccc(C2NC(=O)C(=O)/C2=C(\O)c2ccc(Cl)cc2)cc1OC` (configuration not stated) has an inhibition of 1.92%.
`CCOC(=O)Cc1csc(NC(=O)CSc2nc(C)cc(=O)[nH]2)n1` was tested, and the inhibition was 63.7% (active).
For `COc1ccc(/C=N/n2c(C)cc(C)cc2=O)cc1`, the inhibition was -4.04%.
`CC(=O)N1C(=O)/C(=C2\SC(=S)N(NC(=O)c3ccc(O)cc3)C2=O)c2ccccc21` was tested, and the inhibition was 37.7% (active).
`CC(=O)N1CC[n+]2c(-c3ccc([N+](=O)[O-])cc3)csc21` was tested, and the inhibition was 52.3% (active).
Work on `CCOC(=O)C(=O)N(Cc1ccccc1)c1ccccc1C(=O)Nc1cc(OC)ccc1OC` yielded an inhibition of -1.5%.
For `c1ccc(CSc2ncnc3c2sc2nc(N4CCOCC4)c4c(c23)CCCC4)cc1`, the inhibition was -1.26%.
For `CCCCOCCCNC(=O)C[C@H]1C[C@@]2(C(=O)OC)C(=C[C@H](C(C)(C)C)O[C@@H]2C)N(CCc2ccc(OC)c(OC)c2)C1=O`, the inhibition was -3.25%.
`CCCOc1ccc(Oc2c(Cl)cnn(Cc3cccc4ccccc34)c2=O)cc1` was tested, and the inhibition was 1.97%.
With `CC1(C(=O)NCc2ccc3c(c2)OCO3)CCN1C(=O)Cc1cccc2ccccc12` (configuration not stated) the inhibition was 24.5% (active).
With `COCCCNC(=O)C[C@H]1C[C@@]2(C(=O)OC)C(=C[C@H](C(C)(C)C)O[C@@H]2C)N(Cc2ccc(Cl)cc2Cl)C1=O` the inhibition was 4.84%.
With `O=C(Nc1ccnn1C1CCN(C/C=C/c2ccc(F)cc2)CC1)C1CCCC1` the inhibition was -2.06%.
With `COC(=O)[C@H](C(C)C)N(CCCc1cn(Cc2ccccc2)nn1)S(=O)(=O)c1ccc(F)cc1Br` the inhibition was 1.25%.
For `COc1ccc(NC(=O)C(C)SCc2ccccc2)cc1` (configuration not stated), the inhibition was 1.07%.
In the case of `Cc1cccc(C(=O)Nc2c(-c3ccc(F)cc3)nc3ncccn23)c1`, the inhibition is reported as 1.66%.
Molecule `FC(F)(F)c1cccc(NC(=S)OC2CCC23CCC(c2ccccc2)CC3)c1` (configuration not stated) has an inhibition of -5.1%.
Molecule `COc1ccc(Cl)cc1-c1cc(C(=O)Nc2cc(OC)c(OC)c(OC)c2)[nH]n1` has an inhibition of -1.28%.
For `CC1CCc2c(nc3ncnn3c2Nc2ccc(OC(F)(F)F)cc2)C1` (configuration not stated), the inhibition was 0.92%.
For `Nc1ccccc1C(=O)NC1CCCCNC1=O` (configuration not stated), the inhibition was -3.31%.
`CCCn1c(N)c(C(=O)CSc2nnc(-c3cccnc3)n2-c2ccc(C)cc2C)c(=O)[nH]c1=O` was tested, and the inhibition was -1.38%.
With `COc1ccc(C2NC(=O)N(C)C(C)=C2[N+](=O)[O-])cc1` (configuration not stated) the inhibition was -2.65%.
`C1CC1Cc1noc(CN2CCN(CC3CC3)CC2)n1` was tested, and the inhibition was -0.03%.
